Results: PubChem BioAssay (NCATS)
Inconclusive results are not listed. A number with no mark means an inactive call. Activity calls are given as the source filed them. Calls follow the shape of the dose curve; as a rule, active = well fitted cell-killing curve with a large enough effect; inconclusive = small, poorly fitted or top-dose-only effect; inactive = flat fitted curve, though single readings scatter.

Assay: Quantitative highthroughput screen to assess conditional lethalithy of P12 Ichikawa cells grown in Human Plasma-Like Medium with dialyzed fetal bovine serum (HPLM+ds) (AID 1963879)
Details: ATP luminescence, 48 h; Potency: viability; series mostly up to 45.8 µM; viability: at the top concentration
Summary of the method: (§1)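 Each medium arm—HPLM with 10% dialyzed FBS, or RPMI1640 with 5 mM glucose and 10% untreated or dialyzed FBS—was screened against an 11-point, 3-fold compound titration for 48 h at 37 °C, with CellTiter-Glo luminescence as endpoint.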
Also: nearly all actives have a fitted effect of over 35% in size.
Potency is read from the fitted curve at half-maximal effect.

SMILES	Potency	viability
CCN1CCC(n2cc(CNc3cc(Cl)c4ncc(C#N)c(Nc5ccc(F)c(Cl)c5)c4c3)nn2)CC1	4.18 µM (active)	
Cc1nc2c(-c3cnc(N)nc3)nc(N3CCOCC3)nc2n1C(C)C	0.0029 µM (active)	
O=C(Nc1ncc(-c2cc(C(F)F)nn2-c2c(Cl)cccc2Cl)s1)C1CC1	0.935 µM (active)	
CO[C@@H]1[C@H](N(C)C(=O)c2ccccc2)C[C@H]2O[C@]1(C)n1c3ccccc3c3c4c(c5c6ccccc6n2c5c31)C(=O)NC4	2.64 µM (active)	
O=C1c2c(O)ccc(O)c2C(=O)c2c(NCCNCCO)ccc(NCCNCCO)c21	0.296 µM (active)	
O=C1CCC[C@@H]2[C@H]3CCC[N+]4([O-])CCC[C@@H](CN12)[C@@H]34 (some centres undefined)		100%
CC(C)C(=O)Nc1ccc([N+](=O)[O-])c(C(F)(F)F)c1	1.87 µM (active)	
O=C(Nc1ccc([N+](=O)[O-])cc1Cl)c1cc(Cl)ccc1O	3.72 µM (active)	
COc1ccccc1[C@H](c1cccc2ccccc12)[C@@](C)(C#N)C(=O)N1CCC(c2cccc(C(F)(F)F)c2)CC1	16.6 µM (active)	
Cc1cc(-c2ccc(CC(=O)Nc3ccc(-c4cccnc4)cc3)cc2)ccn1	6.62 µM (active)	
CCCCCCCCCCCC(CC1OC(=O)C1CCCCCC)OC(=O)C(CC(C)C)NC=O (centres undefined)	20.9 µM (active)	
COc1cc(OC)c(NC(=O)Nc2cc(C)on2)cc1Cl		102%
O=C(NCc1ccncc1)C12C[C@H]3C[C@@H](C1)CC(c1ccc(Cl)cc1)(C3)C2	11.8 µM (active)	
Cc1cc(Nc2cc(N3CCN(C)CC3)nc(Sc3ccc(NC(=O)C4CC4)cc3)n2)n[nH]1	0.332 µM (active)	
O=C(O)CCCCC(CCSCc1ccccc1)SCc1ccccc1 (centres undefined)	14.8 µM (active)	
CN(C)[C@@H](CCOc1cccc2ccccc12)c1ccccc1		90.1%
CCc1c2c(nc3ccc(O)cc13)-c1cc3c(c(=O)n1C2)COC(=O)[C@]3(O)CC	0.0053 µM (active)	
CCc1cccc(CC)c1NC(=O)N1Cc2[nH]nc(NC(=O)c3ccc(N4CCN(C)CC4)cc3)c2C1	1.87 µM (active)	
OC[C@H]1OC(O)C[C@@H](O)[C@H]1O (some centres undefined)		88.1%
Oc1cc(-c2nc(-c3ccccc3)[nH]c2-c2ccncc2)ccc1Cl	16.6 µM (active)	
Nc1nc(NCCNc2ncc(-n3ccnc3)c(-c3ccc(Cl)cc3Cl)n2)ccc1[N+](=O)[O-]		99.1%
COc1ccc2c(c1)CC[C@@H](CN(C)CC(=O)O)[C@H]2c1ccccc1	2.64 µM (active)	
Nc1nc2c(c(=O)[nH]1)N(C=O)[C@H](CNc1ccc(C(=O)N[C@@H](CCC(=O)O)C(=O)O)cc1)CN2	2.96 µM (active)	
Nc1nc(Cl)nc2c1ncn2[C@@H]1O[C@H](CO)[C@@H](O)[C@H]1F		7.84%
CC1(COc2ccc3c(c2)ncn3-c2ccc3cccc(N4CCC(N)CC4)c3n2)COC1	10.5 µM (active)	
C[N+](C)([O-])CCNc1ccc(NCC[N+](C)(C)[O-])c2c1C(=O)c1c(O)ccc(O)c1C2=O	1.66 µM (active)	

Assay: Quantitative highthroughput screen to assess conditional lethalithy of P12 Ichikawa cells grown in RPMI1640 with dialyzed fetal bovine serum (RPMI+ds) (AID 1963880);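 as to viability: 100% = DMSO wells and 0% = empty wells on each plate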
Details: ATP luminescence, 48 h; Potency: P12-Ichikawa viability; series mostly up to 45.8 µM; viability: at the top concentration
Summary of the method: as §1

SMILES	Potency	viability
Cc1nc2c(-c3cnc(N)nc3)nc(N3CCOCC3)nc2n1C(C)C	0.0234 µM (active)	
O=C1c2c(O)ccc(O)c2C(=O)c2c(NCCNCCO)ccc(NCCNCCO)c21	0.332 µM (active)	
O=C1CCC[C@@H]2[C@H]3CCC[N+]4([O-])CCC[C@@H](CN12)[C@@H]34 (some centres undefined)		102%
Nc1nccc(Oc2ccc(NC(=O)c3c[nH]cc(-c4ccc(F)cc4)c3=O)cc2F)c1Cl	26.4 µM (active)	
CC(C)C(=O)Nc1ccc([N+](=O)[O-])c(C(F)(F)F)c1	3.32 µM (active)	
O=C(Nc1ccc([N+](=O)[O-])cc1Cl)c1cc(Cl)ccc1O	2.96 µM (active)	
Cc1cc(-c2ccc(CC(=O)Nc3ccc(-c4cccnc4)cc3)cc2)ccn1	10.5 µM (active)	
CCCCCCCCCCCC(CC1OC(=O)C1CCCCCC)OC(=O)C(CC(C)C)NC=O (centres undefined)	23.5 µM (active)	
COc1cc(OC)c(NC(=O)Nc2cc(C)on2)cc1Cl		94%
CCC[C@H](Nc1nc(-c2ccc(NC(=O)NCC)c(OC)c2)ncc1C)c1cccnc1	0.0418 µM (active)	
CN(C)c1nc(Cc2ccc(NC(=O)c3ccc4ccccc4c3)cc2)nc(Cl)c1CC(=O)O	5.26 µM (active)	
CCCCC(C)(C)[C@H](O)C=C[C@H]1[C@H](O)CC(=O)[C@H]1CC=CCCCC(=O)O	23.5 µM (active)	
CCc1c2c(nc3ccc(O)cc13)-c1cc3c(c(=O)n1C2)COC(=O)[C@]3(O)CC	0.0042 µM (active)	
OC[C@H]1OC(O)C[C@@H](O)[C@H]1O (some centres undefined)		88.1%
Nc1nc(NCCNc2ncc(-n3ccnc3)c(-c3ccc(Cl)cc3Cl)n2)ccc1[N+](=O)[O-]		103%
CCN(CC)CCCCNc1nc2cc(Cl)c(Cl)cc2nc1-c1ccc(-c2cccs2)s1	26.4 µM (active)	
Nc1nc2c(c(=O)[nH]1)N(C=O)[C@H](CNc1ccc(C(=O)N[C@@H](CCC(=O)O)C(=O)O)cc1)CN2	3.32 µM (active)	
Nc1nc(Cl)nc2c1ncn2[C@@H]1O[C@H](CO)[C@@H](O)[C@H]1F		13.2%
